Compound activity from PubChem BioAssay.
Rows were chosen to be rich in hits. Some 6.9% of all compounds tested hit in one or more screens of this group.
MCF10A rereplic: A quantitative high throughput screen for small molecules that induce DNA re-replication in MCF 10a normal breast cells; Potency, µM (series often up to 46.1 µM), for the others: at the highest dose activity, positive = re-replication, most hits filed as activators; MCF 10A DNA re-replication, Hoechst nuclear intensity, 48 h; AID 624296, 2012; actives 2.9% (n = 350,000); further: potency means the concentration at half of the fitted maximal effect; % of control where 0% means no effect; nearly all actives have a fitted effect of over 50% in size
SW480 rereplic: A quantitative high throughput screen for small molecules that induce DNA re-replication in SW480 colon adenocarcinoma cells. AID 624297, 2012. actives 1.8% (n = 340,000). SW480 DNA re-replication, Hoechst DNA content imaging, 48 h. Potency, µM (doses to about 46.1 µM), without a hit: at the top dose re-replication activation, actives largely listed as activators; further: potency means the concentration at half of the fitted maximal effect; % of control where 0% means no effect; nearly all actives have a fitted effect of over 55% in size
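Image-based DNA-content assay: after two days of treatment, nuclei were labelled with the DNA dye Hoechst and imaged, and hits were compounds raising the count of nuclei showing high fluorescence intensity.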
KB-3-1 tox: qHTS assay for MDR1-selective chemotherapeutics: Primary screen using the parental adenocarcinoma cell KB-3-1; KB-3-1 viability, CellTiter-Glo ATP luminescence, 72 h; Potency, µM (series often up to 46.1 µM), actives largely listed as cytotoxic; actives 1.4% (n = 400,000); further: potency means the concentration at half of the fitted maximal effect; on the % scale 0 is the no-effect control and ±100 the full control effect; nearly all actives have a fitted effect of over 60% in size
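72 h, 37 °C compound treatment of KB-3-1 parental cells; CellTiter-Glo added, 10 min, luminescence read. Data corrected against DMSO-only plates and normalized before curve fitting.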
ASM inhibitor: Inhibitors of Secretory Acid Sphingomyelinase (S-ASM): qHTS; Sphingomyelin phosphodiesterase (Homo sapiens), P17405; placental ASM, HMU-PC fluorogenic substrate, 60 min; Potency, µM (top dose mostly 57.5 µM), without a hit: at the top dose activity change, negative = inhibition, hits mostly inhibitors; actives 0.006% (n = 340,000); further: potency means the concentration at half of the fitted maximal effect
Target sequence (P17405 47-631 limits assumed): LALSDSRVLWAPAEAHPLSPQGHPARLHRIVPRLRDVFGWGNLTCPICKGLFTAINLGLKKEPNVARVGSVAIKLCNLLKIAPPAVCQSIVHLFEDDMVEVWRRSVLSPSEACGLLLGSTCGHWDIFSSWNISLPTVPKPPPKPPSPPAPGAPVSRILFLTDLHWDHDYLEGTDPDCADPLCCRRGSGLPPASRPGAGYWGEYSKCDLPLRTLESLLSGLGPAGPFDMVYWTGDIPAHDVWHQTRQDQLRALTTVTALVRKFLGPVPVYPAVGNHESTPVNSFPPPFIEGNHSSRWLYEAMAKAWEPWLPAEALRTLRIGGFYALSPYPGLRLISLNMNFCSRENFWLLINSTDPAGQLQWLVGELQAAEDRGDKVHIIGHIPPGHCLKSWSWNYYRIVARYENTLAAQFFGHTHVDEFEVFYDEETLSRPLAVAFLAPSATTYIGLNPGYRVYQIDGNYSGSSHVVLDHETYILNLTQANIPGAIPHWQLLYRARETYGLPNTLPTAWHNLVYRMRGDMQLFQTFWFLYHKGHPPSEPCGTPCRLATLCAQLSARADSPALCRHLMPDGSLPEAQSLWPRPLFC
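Fluorescence read-out (Ex 386 nm, Em 447 nm) after stopping the reaction at pH 10. Enzyme: ASM from human placenta; substrate HMU-PC0, 9 uM final; 60 min, 37 °C. Compound preincubation 10 min, ambient temperature.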
Giardia kill: Small Molecules that selectively kill Giardia lamblia: qHTS. Giardia lamblia trophozoite viability. activity change, % at 7.66 µM, hits read low. actives 0.15% (n = 340,000). AID 540267, 2011; in the data active means activity change below about -80%; inconclusive means between about -30% and that limit;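 further: parasites exposed to compound for two days anaerobically before the ATP read; on the % scale 0 is the no-effect control and ±100 the full control effect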
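Killing of trophozoites was scored by loss of ATP luminescence after a 48 hrs anaerobic exposure to compounds at 37 deg C, using 100 cells per well.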
KB-V1 cytotox: qHTS assay for MDR1-selective chemotherapeutics: Primary screen using the drug-selected MDR subline cells KB-V1; KB-V1 MDR cells viability, CellTiter-Glo, 72 h; actives 3.4% (n = 400,000); AID 1347076, 2019; Potency, µM (doses to about 46.1 µM), most hits filed as cytotoxic; further: potency means the concentration at half of the fitted maximal effect; on the % scale 0 is the no-effect control and ±100 the full control effect; nearly all actives have a fitted effect of over 60% in size
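In this primary screen, KB-V1 cells overexpressing P-gp are incubated with library compounds (lowest to highest concentration) for 72 h at 37 degrees C before a luminescent ATP viability read.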
* marks the source's active call; other numbers are inactive results; i = inactive; ? = inconclusive; · = not tested or not shown; [ ] = another dose, or the depositor's remark. Unless noted, the call rests on the fitted dose curve; in most records, active means well fitted curve in the direction sought with a large enough effect; inconclusive means small, poorly fitted or top-dose-only effect, or another doubt; inactive means no such curve, though single readings can be large; an effect the other way counts as inactive or inconclusive.

SMILES	MCF10A rereplic	SW480 rereplic	KB-3-1 tox	ASM inhibitor	Giardia kill	KB-V1 cytotox
CC(=O)c1cc(Cl)ccc1OCc1cccc(S(=O)(=O)N2CCOCC2)c1	12.9%	-13.5%	i	0.0%	-2.2	18.4µM*
COC(=O)c1ccc(C2NC(=S)N(c3ccccc3)C(C)=C2C(=O)Nc2ccccc2OC)cc1 (configuration not stated)	9.7%	16.5%	i	-0.9%	-1.6	i
O=C(Nc1nc2n(n1)C(c1ccc(F)cc1)C=C(c1ccccc1)N2)c1ccco1 (configuration not stated)	·	·	i	·	·	i
Cc1ccc(OCCN2C(=O)C(=O)c3cccc(C)c32)cc1	16.7%	?	i	0.3%	-17.8	i
CCC(C)NC(=O)c1cc2c(Cl)nc3ccc(C)cc3c2s1 (configuration not stated)	·	·	i	·	·	i
COc1ccc(/C=N/NC(=O)CCn2c3ccccc3c3ccccc32)cc1OC	4.6%	2.4%	i	-19.4%	19.2	i
Cc1nc2ccccc2n1/N=C/c1ccc([N+](=O)[O-])s1	18.4µM*	?	?	-11.1%	?	11.6µM*
O=C(O)C1=CC(c2ccc(Br)cc2)n2ncnc2N1 (configuration not stated)	·	·	i	·	·	?
CCN(CC)c1cc(C)c(/C=C/c2ccnc3ccccc23)cc1C	·	·	11.6µM*	·	·	?
Cc1cc(C(C)(C)C)cc(S(=O)(=O)Nc2ccc(O)c(C(=O)O)c2)c1C	2.5%	-10.7%	i	13.5%	-7.4	i
O=C1OC(/C(=C\Nc2ccc(F)cc2F)[N+](=O)[O-])c2ccccc21 (configuration not stated)	16.3%	10.1%	i	-0.6%	25.0	i
COc1ccc(N2CCOCC2)c(NC(=O)COc2cccc(C)c2)c1	-1.2%	-3.6%	i	-1.3%	-5.4	13µM*
CC(=O)c1ccc(OCC(=O)c2cc(C)n(-c3ccc4c(c3)OCO4)c2C)cc1	5.9%	2.5%	?	-0.8%	-15.4	8.2µM*
COc1ccc([C@H]2[C@H](C(=O)OC(C)(C)C)N3N=Cc4ccccc4C3C23C(=O)c2ccccc2C3=O)cc1OC (some centres not stated)	3.2%	-3.0%	i	-1.2%	-3.1	8.2µM*
Cc1cccc(C(=O)NCc2nnc(SCC(=O)NC(C)c3ccccc3)n2C)c1 (configuration not stated)	-3.9%	18.4µM*	i	-2.0%	-12.8	i
CCOc1ccc(CNC(=O)C2Cc3ccccc3N2C(=O)CC)cc1OC (configuration not stated)	·	·	i	·	·	i
COc1cc(C2C(C#N)=C(N)Oc3cc(N(C)C)ccc32)cc2c1OCO2 (configuration not stated)	?	-3.0%	0.82µM*	0.2%	7.7	0.0164µM*
CN(Cc1c(C(=O)N/N=C/c2ccccc2O)nnn1-c1nonc1N)C1CCCCC1	·	·	18.4µM*	·	·	?
C=CCn1c(Cc2cccs2)nnc1SCC(=O)c1ccc2ccccc2c1	11.6µM*	27.4%	i	-9.4%	4.4	?
NC(=O)C1c2ccccc2CCc2ccccc21	10.3%	4.1%	·	·	·	·
COc1ccc(Nc2ncc3c(n2)CCN(Cc2ccccc2C)C3)c(OC)c1	·	·	i	·	·	i
CC(C)SC1=NC(C)(C)C=C(/C=C/c2c(Cl)cccc2Cl)N1	18.4µM*	?	14.6µM*	-2.6%	-6.2	i
N#Cc1sc2nc(-c3ccccc3)cc(-c3ccco3)c2c1N	?	?	i	4.1%	-13.9	i
N#CC1=C(N)C2=CCCC[C@H]2[C@H](c2ccc(Br)cc2)C1(C#N)C#N	16.4µM*	?	i	30.5%	2.4	i
O=C(Nc1ccccc1N1CCCCC1)c1cccc(Cl)c1	20.6µM*	0.4%	i	-0.1%	3.2	i
SMILES	MCF10A rereplic	SW480 rereplic	KB-3-1 tox	ASM inhibitor	Giardia kill	KB-V1 cytotox
CCN(c1ccccc1)S(=O)(=O)c1ccc(C(=O)Nc2nnc(C3CC3)o2)cc1	0.5%	?	?	-1.5%	12.3	7.31µM*
CCN1c2ccccc2-c2nc(SCC(=O)Nc3cccc(C(F)(F)F)c3)ncc2S1(=O)=O	·	·	i	·	·	i
CCOC(=O)c1cnc(-n2nc(C)cc2C)nc1Nc1ccc(O)cc1	-2.7%	-8.3%	?	1.0%	-10.2	?
CC(=O)Nc1nonc1NC(=O)CSc1nc2ccccc2o1	-3.0%	20.6µM*	i	-2.9%	-4.2	i
COc1ccc(N2CCN(C(=O)CCNS(=O)(=O)c3ccc(C)cc3)CC2)cc1	0.4%	-13.3%	i	-3.3%	6.4	i
Fc1cc(Br)ccc1NC(=S)Nc1ccccc1	?	-5.8%	?	-4.8%	-14.8	14.6µM*
CCOc1ccccc1/C=N/Nc1ccnc(=O)[nH]1	3.1%	5.2%	i	-2.7%	-3.1	i
COc1cccc(S(=O)(=O)Nc2ccc3c(c2)C(=O)N(C)C[C@H](OC)[C@H](C)CN(Cc2ccccc2F)[C@@H](C)CO3)c1	·	·	?	·	·	14.6µM*
COc1cc2c(cc1OC)CN(CC(=O)Nc1ccc3c(c1)OC(F)(F)O3)CC2	19.1%	-0.9%	i	-1.3%	3.4	13µM*
CN(C)CCOC1(Cc2ccc(F)cc2)CCC(C(C)(C)C)CC1 (configuration not stated)	11.2%	11.8%	i	-1.2%	-9.2	16.4µM*
CC(=NNC(=S)N1CCCCC1)c1cccc(C)n1	?	?	0.231µM*	0.5%	-18.3	?
Cc1cc(Cl)c(S(=O)(=O)Nc2ccc(S(=O)(=O)N3CCOCC3)cc2)cc1OCC(N)=O	14.3%	-68.4%	i	3.0%	-7.5	i
CCCCOc1ccccc1NC(=O)Cn1c(-c2nonc2N)nc2ccccc21	0.794µM*	?	4.61µM*	0.6%	-1.1	1.84µM*
